Platelet DG rel: inhibitors of platelet dense granule secretion, primary screen, cell-based, MLPCN, human platelets; human platelet-rich plasma, SFLLRN dense granule ATP release, luminescence; inhibition, %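 (compounds screened at 7.5 µM in platelet-rich plasma)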; hit rate 0.22% among 300,000; AID 1663, 2009;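 active means mean replicate score, as percent of positive control, at or above 50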
Rce1 inh: yeast Rce1p protease inhibitors, primary screen, biochemical, fluorescence, cell-free homogeneous | hit rate 0.27% among 290,000 | yeast membranes, quenched prenylated peptide cleavage fluorescence | calls only | CAAX prenyl protease 2 (Saccharomyces cerevisiae (strain ATCC 204508 / S288c)), Q03530;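 active means fall in fluorescence gain of 50% or more versus controls, with final raw signal at or below 3038400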
Target sequence (Q03530 whole entry, looked up): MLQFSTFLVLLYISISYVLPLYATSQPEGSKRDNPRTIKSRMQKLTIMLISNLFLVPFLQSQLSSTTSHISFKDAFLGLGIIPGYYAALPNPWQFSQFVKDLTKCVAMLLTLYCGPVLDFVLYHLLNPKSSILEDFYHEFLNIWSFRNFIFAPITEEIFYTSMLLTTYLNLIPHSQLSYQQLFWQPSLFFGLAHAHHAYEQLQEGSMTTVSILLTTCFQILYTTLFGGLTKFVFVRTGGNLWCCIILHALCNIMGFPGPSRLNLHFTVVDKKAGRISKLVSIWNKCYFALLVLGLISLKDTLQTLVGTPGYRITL
Exocytosis inh: LAMP-1 surface exposure blockers, TALL-104 cells – cell-based, flow cytometry, MLPCN library, primary screen | TALL-104 LAMP-1 surface exposure; cells stimulated with thapsigargin and PMA | hit rate 0.66% among 360,000 | inhibition, % at 10 µM | AID 651702, 2012;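 active means inhibition above about 55%, limit read from the data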
ABHD5 PLIN5 PPI: ABHD5-PLIN5 interaction inhibitors, primary screen, cell lysate, split luciferase complementation, luminescence; hit rate 0.78% among 360,000; Split G. princeps luciferase complementation, 4 h; Perilipin-5 (Homo sapiens) + 1-acylglycerol-3-phosphate O-acyltransferase ABHD5 (Homo …; inhibition, % at 4 µM;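 active means inhibition above the mean inhibition across every tested compound plus 3 SD, cut at about 22% in these data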
PfM18AAP inh-1: PfM18AAP inhibitors, malaria aminopeptidase, primary screen, biochemical, QFRET, recombinant enzyme | M18 aspartyl aminopeptidase (Plasmodium falciparum 3D7) | AID 1822, 2009 | inhibition, % at 7.35 µM | H-Glu-NHMec fluorogenic cleavage | hit rate 1.2% among 290,000;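 active means inhibition above the campaign mean inhibition over all tested compounds plus 3 SD, cut at about 28% in these data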
PfM18AAP inh-2: PfM18AAP inhibitors, malaria aminopeptidase, confirmation, biochemical, QFRET, recombinant enzyme, triplicate | shares compounds with PfM18AAP inh-1 | H-Glu-NHMec fluorogenic cleavage | inhibition, % at 7.35 µM | hit rate 28% among 2,400 | AID 2170, 2009;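 active means mean inhibition over replicate wells above the hit cutoff set for the earlier primary screen, cut at about 29% in these data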
CTSL1 confirm: cathepsin L1 inhibitors, retest, confirmation, counter-screen for PFM18AAP inhibitor project, biochemical, QFRET, triplicate; AID 2178, 2009; inhibition, % at 5.96 µM; 2,400 tested, under 10 active; shares compounds with PfM18AAP inh-1; purified cathepsin L1, Z-Leu-Arg-MCA fluorescence;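 active means average inhibition across replicates above the hit cutoff set in the earlier primary screen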
Large screens that a line does not name were inactive (follow-up assays come after a bar, where shown). Shown are actives, neighbours in structure and some others; about 2.6% of the full set was active somewhere.

Nn1cnnc1N/N=C/c1ccc(Cl)c([N+](=O)[O-])c1	PfM18AAP inh-1 57 | PfM18AAP inh-2 inactive | CTSL1 confirm inactive
CCOC(=O)CSc1nc(NC#N)nc(N(CC)CC)n1	none
CC(C)(C)NC(=O)c1ccncc1	none
Cc1ccc(Nc2ccc(C(=O)O)cc2N)cc1	Rce1 inh inconclusive, PfM18AAP inh-1 55 (no result: Exocytosis inh, ABHD5 PLIN5 PPI) | PfM18AAP inh-2 inactive | CTSL1 confirm inactive
O=C(O)c1cccc(NC(=O)c2cccc(NC(=O)C3CCCO3)c2)c1 (configuration not stated)	none
CCCN1C(=O)SC(CC(=O)Nc2ccccc2)C1=O (configuration not stated)	none
Oc1cccc(Nc2c3ccccc3nc3ccccc23)c1	PfM18AAP inh-1 37 | PfM18AAP inh-2 inactive | CTSL1 confirm inactive
Cc1ccc2c(c1)Sc1ccccc1CC2=O	none
COc1cccc(/C=N/Nc2nn3cnnc3c3ccccc23)c1	PfM18AAP inh-1 40 | PfM18AAP inh-2 inactive | CTSL1 confirm inactive
CN(C)c1ccc(/C=N/NC(=O)c2cccc(N3CCCC3=O)c2)cc1	none
Cc1ccc(OC(=O)COc2ccccc2C)c(-n2nc3ccccc3n2)c1	none
Cc1cccc(N=C(NO)c2nonc2N)c1	PfM18AAP inh-1 33.4 | PfM18AAP inh-2 inactive | CTSL1 confirm inactive
O=C(NC1CCCC1)c1cc2nc(-c3ccccc3)cc(-c3ccccc3)n2n1	none
CCCNC(=O)C1(C)CCCN(C(=O)c2ccc(OC)cc2OC)C1 (configuration not stated)	none (no result: Platelet DG rel, Rce1 inh, PfM18AAP inh-1)
O=C(Cn1cnc([N+](=O)[O-])n1)c1ccc(O)c(O)c1	PfM18AAP inh-1 38 | PfM18AAP inh-2 inactive | CTSL1 confirm inactive
COCC(=O)Nc1nnc(-c2ccc(C(C)(C)C)cc2)s1	none
CCCCOP(=O)(c1ccc(N(C)C)cc1)C(O)c1ccc(N(C)C)cc1 (configuration not stated)	PfM18AAP inh-1 34 | PfM18AAP inh-2 inactive | CTSL1 confirm inactive
CCCOc1ccc(C(=O)O/N=C(\CC)c2ccc(C)cc2)cc1	none
COC(=O)Cc1sc(-c2ccccn2)nc1-c1ccccc1	PfM18AAP inh-1 32.6 | PfM18AAP inh-2 inactive | CTSL1 confirm inactive
COC(=O)COc1ccc(C)cc1-n1nc2ccccc2n1	PfM18AAP inh-1 38 | PfM18AAP inh-2 inactive | CTSL1 confirm inactive
CCOC(=O)c1ccc2c(c1)N(CC)C(=O)c1ccccc1S2	none
O=c1oc(-c2cccc(Cl)c2)nc2c1cnn2-c1ccccc1	none (no result: Rce1 inh)
O=C1CC(N2CCN(c3ccc(O)cc3)CC2)C(=O)N1c1ccc2c(c1)OCO2 (configuration not stated)	PfM18AAP inh-1 31.9 | PfM18AAP inh-2 inactive | CTSL1 confirm inactive
CC1Sc2ccc(C(=O)O)cc2NC1=O (configuration not stated)	PfM18AAP inh-1 44 | PfM18AAP inh-2 inactive | CTSL1 confirm inactive
CCOC(=O)C(CCSC)NC(=O)CN (configuration not stated)	none (no result: Rce1 inh)
O=c1[nH]c2ccccc2c(O)c1O	ABHD5 PLIN5 PPI 98.3, PfM18AAP inh-1 45.5 | PfM18AAP inh-2 inactive | CTSL1 confirm inactive
Cc1cc(C)c2nc(NNC(=O)c3ccc(S(=O)(=O)N4CCc5ccccc5C4)cc3)sc2c1	ABHD5 PLIN5 PPI 29.9, PfM18AAP inh-1 35.9 | PfM18AAP inh-2 inactive | CTSL1 confirm inactive
CCC(=O)NNc1nc2c(F)cc(F)cc2s1	PfM18AAP inh-1 44 | PfM18AAP inh-2 inactive | CTSL1 confirm inactive
CCN(CC)c1ccc2c(c1)OC(N)=C(C#N)C2c1cccnc1 (configuration not stated)	PfM18AAP inh-1 45.3 | PfM18AAP inh-2 inactive | CTSL1 confirm inactive

Compound activity: PubChem, several laboratories
